Experimental data reported in PubChem BioAssay AID1508600 (Functional Genomics Laboratory (NCATS/FGL), 2020).
Out of some 53,000 sequences screened, about 3,700 (7%) were called active.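 Rule for the calls: active = gene knockdowns whose robust z-score for IL-1 alpha signal is at least 2 or at most -2, so actives lie on both sides; inactive = the rest.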 This excerpt belongs to a sample that is enriched for actives.

Experiment: Components of the Cytosolic LPS Sensing Pathway: Gene Identification via Genome-wide siRNA Screen
Conditions: RAW264.7 macrophages, IL-1a HTRF, actives lie on both sides, screened at 100 nM (by protocol), cells primed 5 h with Pam3CSK4 first
Text: Non-canonical inflammasome activation by cytosolic LPS is a critical component of the host response to Gram-negative bacterial infection, however we lack a comprehensive understanding of the cellular processes that control this pathway. Here we describe a genome-wide siRNA screen to identify genes regulating the mouse macrophage IL-1 alpha response to cytosolic LPS.
RAW264.7 cells were maintained in complete DMEM media, comprising DMEM with 4.5 g/L glucose, 10% FBS (Gemini Bio-Products, West Sacramento, CA), 2 mM Glutamine (Lonza) and 20 mM HEPES (Lonza), hereafter complete DMEM.
The RNAi screen was conducted in 384-well format using the Ambion Silencer Mouse Genome siRNA Library (#4391425), which consists of three unique, nonoverlapping, nonpooled siRNAs for each of 17,000 gene targets. siRNA reagents ([…]) were stamped into 384-well white flat-bottom microplates (Corning, 3570) using a Velocity11 VPrep liquid handling system (Agilent) integrated into a BioCel robotic platform (Agilent) in columns 1-22, leaving columns 23-24 empty for negative (Ambion, Negative control #1) and positive (mouse Casp4) controls, respectively. The median value of each plate's negative control column was used to normalize sample wells, and the positive control was used to assess transfection efficiency and assay performance.
Lipofectamine RNAiMAX Transfection Reagent ([…]; Invitrogen) was added in […] serum-free, antibiotic-free media to plate wells using a Thermo Scientific Matrix WellMate and Microplate Stacker. Plates were incubated for 45 min at room temperature to allow for the sufficient formation of siRNA-lipid complexes. Cells were seeded at a density of 1x10^4 cells per well in 20 microL media containing 20% (vol/vol) FBS without antibiotics. The final concentration of siRNA in each well was 100 nM. Cells were cultured for 48h at 37 degrees C in 5% CO2 before addition of […] of TLR ligand Pam3CSK4 for 5 hours. The medium was then removed, replaced with […] growth media and cell were transfected with […] of LipidA and TransIT-TKO (Mirus) for 24 hour. At the end of the LipidA treatment, […] of supernatant was transferred to a 384 Greiner Bio-one non-binding low volume plate and […] of IL-1a HTRF reagent (Cisbio, 62MIL1APEH) was added and incubated at room temperature overnight. The plates were read on an EnVision plate reader (PerkinElmer). Cell viability was measured by adding 20ul Cell Titer Glo to the original plate and running a luminescence read on the EnVision. The quantified IL-1a signal for each siRNA gene-targeted well was divided by the median of the negative control wells and multiplied by 100 to achieve a negative control normalized value for each well/siRNA. This normalized value was then used to generate a robust z-score by first taking the log of each value and then by subtracting the median and dividing by the […].

Sequence | z-score
GGAGUUUGGUAAAAUUGACTT against Dhrs7 | -1.7 (inactive)
GGCCAAGAAUGAUCGUUCUTT against Gabrb3 | 0.00587 (inactive)
GCCCAUUAAUGGGAUAUAATT against Ccdc134 | 0.148 (inactive)
GGAAAUCUAAAAGUCCUCCTT against Il17re | 0.2 (inactive)
GGUGGUCCUGGAUCUUUAUTT against Spon2 | -0.986 (inactive)
GGACAAAUCUUUGUUUAGCTT against Plscr3 | -0.0965 (inactive)
GGAGAAAGAGCAGAGUCUGTT against Cep250 | -2.04 (active)
GGAGAUCCCGUCACUAUCUTT against Lrrc61 | -0.439 (inactive)
GCACUGAUGUAAGGUAACCTT against Prdm4 | 2.48 (active)
CCACAUCUCAUGUGAAACCTT against Olfr517 | -0.927 (inactive)
GGUGUACUGAUUUUGAAGATT against Msh3 | 0.858 (inactive)
GGACAGAACCAUCUGAAGGTT against Aldh18a1 | 1.43 (inactive)
GGAAAUGCUGCCAUUGUUATT against Aldh3a2 | 0.333 (inactive)
AACCAGUCCUUGAAAAGAGTT against Olfr128 | -1.01 (inactive)
GGGAAGAAGACUGACAAGCTT against Lars | 2.03 (active)
GGAACUUCAGAGUAAACCUTT against H2-T23 | 0.096 (inactive)
GGACAAUGCUGUGACCUCUTT against Amn | -0.949 (inactive)
GCAGUUGUCACUGGCAAGUTT against Aqp2 | 2.21 (active)
GGAAAAGUUAGCGUGUAAUTT against Prkcz | -1.66 (inactive)
GGCUCUUGGAUAUUUCCGATT against Nop9 | 0.342 (inactive)
GCCUUGUGACAGCAUUAGUTT against Slc6a13 | -0.0361 (inactive)
CGUGAUUUCAGUGAGGGUGTT against Tarsl2 | 0.996 (inactive)

Sequence | z-score
GCAUGACCUCAGGUUUUCUTT against Il20rb | 1.57 (inactive)
GGAUAUGGACUAUUCACGGTT against Dgat1 | -1.32 (inactive)
GCUGGAUUAUUUGAGAGUCTT against Trim62 | 2.17 (active)
GGCCAAAGUCGAAUCAUAUTT against Prmt2 | -0.252 (inactive)
GGGACUUGAUCUCCUGAGUTT against Krtap4-2 | -0.223 (inactive)
CCAUGAAAAACUUAGUGUGTT against Trim37 | 0.682 (inactive)
GGACAAAGGCUGUAUUUUCTT against Tgm3 | -1.07 (inactive)
CCCUUUUGUUUAGCUGAUCTT against Glrp1 | -2.14 (active)
GGUCUUUGAGAAGUACCACTT against Chst3 | -0.22 (inactive)
GGAGCACUUAGAAAUGUCCTT against Olfr342 | -0.174 (inactive)
GGCCUUAGUUUAUACAUGUTT against Dusp18 | 0.628 (inactive)
CGGUUGUCUUCCUCUUAGUTT against Fzd5 | -0.52 (inactive)
GGAAGGACAAAGAAAGCCUTT against Fbxw4 | -0.286 (inactive)
GGAUUUUUGCACUCAGUAATT against Olfr1256 | 1.26 (inactive)
GGUAGGAUGAGUUGAAGAGTT against AF366264 | 0.0631 (inactive)
CGAUUCAAGGUAACAUAGATT against Esrrg | 1.66 (inactive)
CCAGACAUCGUGCUUUACATT against Chrna3 | 1.42 (inactive)
CCUAUUGAAAAGCCAAACUTT against Lypd11 | -0.651 (inactive)
GGGUAUGCAGAAGGGAACATT against Nrap | 0.424 (inactive)
GCCGACUCAUGGUUUAGAATT against Tmem18 | -0.0972 (inactive)
GGGAUCAUCUCUUUUGCUGTT against Olfr720 | -1.33 (inactive)
GGAGAGACUUGAGAUUGUCTT against Ptx3 | 0.245 (inactive)

Sequence | z-score
GGACGAAAAGAAGUGUUUCTT against Lamb2 | -0.103 (inactive)
GGCCAUUAUUCGUGAGUUGTT against Armc10 | 2.11 (active)
GGUAUCCAAGAAAACCUAUTT against Tnmd | 0.475 (inactive)
GGUCACUUCAUCCAUAGCUTT against Atmin | -1.79 (inactive)
GCUUCGACAUUGUUAGUUATT against Ammecr1 | 0.322 (inactive)
AACCAUGAUGCUUACGUUUTT against S100a10 | 0.285 (inactive)
GGAGCUGAAGCAAAGACAGTT against Svbp | -0.599 (inactive)
GCGGUUUGUCUUCAACAAGTT against Il1b | 0.22 (inactive)
GGUAUUCUUCCUCCAUGGGTT against Olfr638 | -3.22 (active)
GGAGAAAGUGUCCUCUGUGTT against Olfr924 | -2.41 (active)
GGCAAAGAAUUCAAUCGGATT against Atp2b2 | -0.235 (inactive)
AGUAUUCUUUGCUUUCCUUTT against Olfr822 | 0.731 (inactive)
GGAAAGGCUGUUUCCUACCTT against Atox1 | 1.05 (inactive)
GGAGUUGAUAAUAUGGUGGTT against Uck1 | 0.712 (inactive)
CGGGCUGGAAGAAAUCUCUTT against Rhox3a | 0.771 (inactive)
GGGUUUUGAAACAUGCAGGTT against Cd44 | -1.54 (inactive)
CCCUAAGAGUCACCAAAAUTT against Nos2 | -2.19 (active)
GGACGGUGACCUGUAUGAUTT against Cpxm1 | -2.4 (active)
GGGUUUAUAAAACUGAAGUTT against Cav2 | 0.672 (inactive)
CCUGGGCCUUAACAAGAAGTT against Upf1 | -1.32 (inactive)
CCUUCUCUUUGCUCUAUGUTT against Olfr1284 | -0.647 (inactive)
GCUAGAGUAGCUUUGGGCATT against Glra3 | 1.37 (inactive)

Sequence | z-score
GCCGUUCAUUUCAACCGUGTT against Wdr5 | -0.0339 (inactive)
GGAGAAAGAGACGGACAACTT against Fgfr1 | 2.8 (active)
GCUCACUGCUACAAAUACCTT against Prss2 | -1.82 (inactive)
CCCAAUUUGGAGCUAUCAGTT against Cwh43 | -0.89 (inactive)
GGAACAAAGAUUGAGAGAATT against Sltm | -1.62 (inactive)
CCAGGACCUUAUCAGGUUUTT against Idh2 | 2.44 (active)
GGAAAUGCUUCUGAGCUAGTT against Desi2 | 1.71 (inactive)
GGUGAUGGAAAUAAACUACTT against Dhrs7b | 1.44 (inactive)
GGGAAAAAGAGCUUUUAGCTT against Helt | -0.552 (inactive)
GGGUUUGACCUGAUUUCUCTT against Col9a1 | 0.305 (inactive)
CCGAAGGAUUGAAGAGCCUTT against Trnt1 | 0.746 (inactive)
GGGUUCAGGAGAACUAACUTT against Tmem40 | -1.92 (inactive)
GCAUUGAGAUGAGAGCCUATT against Uroc1 | -0.167 (inactive)
GGCAAACAACUGAAUAAGGTT against Pbsn | -0.611 (inactive)
CCAAGGGUCACCUAUUUUUTT against Kcna5 | 1.97 (inactive)
GGCAGUGUGUUAGAUUCUUTT against Cts3 | 2.35 (active)
CUGUUACCUAUCCCUCAUCTT against Sstr3 | -0.663 (inactive)
GCGAUGGACUCAAAAAACUTT against Ehd3 | 0.0497 (inactive)
GGUUUGUUUUUGUUCGUUUTT against Cytip | -0.067 (inactive)
GGUUCCUUAAACAUUCAGATT against Tspan31 | 2.28 (active)
CCAGAAUUGAACUUCAAGUTT against 2610008E11Rik | -0.00302 (inactive)
GCUGCUUAAGUACAUCAGATT against Grm4 | -0.401 (inactive)

Sequence | z-score
GAUGAUUGACGACAUGGAATT against Rgs9bp | 0.656 (inactive)
GGCACUGAGGUUGUUCAGGTT against Eif3h | 0.806 (inactive)
CCUUAAACAGCUUUUCAGATT against Dync2h1 | 0.472 (inactive)
GGAUACAAAGAGAGUUGUCTT against Eif3c | 1.23 (inactive)
GGAAGAAAUGCAUAAUGCATT against Mesd | 0.236 (inactive)
GGACAUUGACGCAUAGGGATT against Arsa | -0.232 (inactive)
GGGAAGUCCAAAUAACGGATT against Zfp184 | 0.136 (inactive)
GCACAUAAAAUGCUCACUGTT against Rgr | -0.084 (inactive)
GCUGCUCGAUUGCUUUCCATT against 4930429B21Rik | 0.411 (inactive)
GGAUAAUGAGCUGAACAUATT against Nek7 | -0.0844 (inactive)
GGUUCUCCAUACUUAUGCCTT against Prex1 | 2.97 (active)
GGUUUUGUCCAGAAGAAUATT against Kl | -0.574 (inactive)
CCUGAAAGAUGCUCUCUAUTT against Inpp4b | 4.27 (active)
GCUAUUCUGAUGCGUGGAGTT against Coq2 | -1.24 (inactive)
GGAAAAAGAGCUUUUGGUCTT against Piwil2 | 0.528 (inactive)
GGAGAAGAUGAUUAAGACCTT against Anp32b | 0.51 (inactive)
CCUUUCCUAACUUGAUCACTT against Cbr2 | 0.443 (inactive)
GCAUUGUUUUUCUAUUCAGTT against Cfhr1 | 0.531 (inactive)
GCUGCUCAAGUUGUGGUGATT against Sord | 1.56 (inactive)
